A selection: hits, their analogues and other compounds. The true share with any hit is near 9.4%.
SMN2 splice up: increases expression of the SMN2 splice variant | HEK293 SMN2-luciferase splicing reporter, luminescence, 30-36 h | Potency, µM (highest dose often 46.1 µM), for the others: top-dose activity change, positive = activation, actives largely listed as activators | 210,000 tested, 2.8% active | AID 1458; also: % of control where 0% means no effect; nearly all actives have a fitted effect of over 55% in size
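HEK293 cells carry an SMN2 […]–luciferase reporter in which exon 7 inclusion puts luciferase in frame. Cells were plated 10-12 h before compound addition, then incubated 30-36 h at 37C. ONE-Glo luminescence was read; sodium butyrate at 4.5 mM final served as control.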
Rab9 promoter act: activators of Rab9 promoter; 320,000 tested, 2.8% active; Huh7 Rab9 promoter-luciferase reporter, luminescence, 24 h; Potency, µM (highest dose often 9.22 µM), for the others: at the highest dose activation, negative = inhibition, usual class: activators; also: % of control where 0% means no effect; nearly all actives have a fitted effect of over 60% in size
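Rab9 promoter-driven luciferase in stably transfected Huh7 cells; 1500 cells/well rested 2 h, exposed to compound in DMSO for 24 h at 37 °C, 5% CO2. Luminescence read 10 min after adding luciferase reagent at ambient temperature.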
FLuc counter: firefly luciferase modulation, counter-screen for miR-21 project; P08659; purified FLuc, Km substrates, luminescence inhibition; Potency, µM (doses to about 57.5 µM), without a hit: top-dose activity change, negative = inhibition, actives largely listed as inhibitors; 360,000 tested, 6.9% active;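 also: plate controls were vehicle for no effect and reference inhibitor for full effect; nearly all actives have a fitted effect of over 55% in size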
Target sequence (P08659 whole entry, looked up): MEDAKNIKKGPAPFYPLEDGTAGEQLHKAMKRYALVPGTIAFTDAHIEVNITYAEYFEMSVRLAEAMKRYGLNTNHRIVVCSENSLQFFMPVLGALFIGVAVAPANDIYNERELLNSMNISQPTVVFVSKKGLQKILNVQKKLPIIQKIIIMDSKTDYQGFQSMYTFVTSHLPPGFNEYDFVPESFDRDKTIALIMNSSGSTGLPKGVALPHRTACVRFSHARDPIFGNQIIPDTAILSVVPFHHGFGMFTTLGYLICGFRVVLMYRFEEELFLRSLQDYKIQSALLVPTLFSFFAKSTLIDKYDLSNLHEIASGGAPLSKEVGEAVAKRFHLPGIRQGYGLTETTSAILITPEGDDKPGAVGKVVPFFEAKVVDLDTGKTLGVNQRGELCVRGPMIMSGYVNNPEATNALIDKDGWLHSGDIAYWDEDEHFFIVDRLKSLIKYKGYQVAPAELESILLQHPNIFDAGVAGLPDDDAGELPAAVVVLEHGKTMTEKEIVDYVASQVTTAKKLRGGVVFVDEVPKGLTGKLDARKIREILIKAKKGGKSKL
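Purified P. pyralis luciferase (10nM final) with 10uM D-luciferin and 10uM ATP (Km levels) in 50mM Tris acetate pH 7.5, 10mM Mg acetate, 0.01% Tween-20, 0.05% BSA; qHTS 6-point titration, ~60 µM downward; luminescence read.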
NPC1 promoter act: activates the NPC1 promoter; Huh7 NPC1 promoter luciferase reporter, 24 h; Potency, µM (titrated, usually from 9.22 µM), inactives show at the top dose activation, most hits filed as activators; 320,000 tested, 2.4% active; AID 485313; also: % of control where 0% means no effect; nearly all actives have a fitted effect of over 60% in size
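Luminescence read-out of NPC1 promoter-driven luciferase in stably transfected Huh7 cells; compounds delivered in DMSO and left 24 h at 37C, 5% CO2, qHTS titration format.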
ELG1 genotoxic: induces genotoxicity in HEK293T cells with luciferase-tagged ELG1 | HEK293T ELG1-luciferase reporter, luminescence, 16 h | Potency, µM (titrated, usually from 46 µM), for the others: at the highest dose activity change, positive = activation, usual class: activators | 330,000 tested, 1.3% active; also: % of control where 0% means no effect; nearly all actives have a fitted effect of over 60% in size
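Reporter readout depends on ELG1 protein level, which increases with genetic stress. After 16 hr compound exposure at 37 °C, luciferase activity was quantified using ONE-Glo.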
ELG1 repair inh: inhibitors of ELG1-dependent DNA repair in HEK293T cells | HEK293T ELG1-luciferase reporter, luminescence, 16 h; DNA damage induced by 5-fluorouridine | Potency, µM (series often up to 46.1 µM), for the others: at the top dose activity change, negative = inhibition, actives largely listed as inhibitors | 330,000 tested, 2.3% active | AID 504467; also: % is scaled to controls: 0 for no effect and ±100 for the full control effect; nearly all actives have a fitted effect of over 55% in size
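Luminescence from the luciferase reporter, measured 30 min after ONE-Glo reagent at room temperature, was the read-out. Beforehand, 2,000 cells per well were exposed for 16 hr at 37 °C to 5-fluorouridine together with compound or vehicle.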
* hit, by the source's call; ? = inconclusive; . = not tested or not shown; [ ] = dose if it differs, or a comment. Calls follow the shape of the dose curve; as a rule, active = well fitted curve in the direction sought with a large enough effect; inconclusive = small, poorly fitted or top-dose-only effect, or another doubt; inactive = no such curve, though single readings can be large; an effect the other way counts as inactive or inconclusive. Potency is read from the fitted curve at half-maximal effect.

SMILES	SMN2 splice up	Rab9 promoter act	FLuc counter	NPC1 promoter act	ELG1 genotoxic	ELG1 repair inh
COc1ccc(Cl)cc1NC(=O)COC(=O)/C=C/c1c(C)nn(C2CCS(=O)(=O)C2)c1Cl (configuration not stated)	.	-20.6%	-8.2%	-4.2%	-6.8%	13µM*
Cc1ccc(C2CCN(C(=O)Nc3ccc(F)cc3)C2)cc1 (configuration not stated)	.	?	23.9µM*	?	?	?
COc1cc(Br)c(/C=C/c2ccc3cccc(O)c3n2)cc1OC	.	-2.5%[1.84 µM]	?	16.7%	?	?
CCCCN(C(=O)NC(=O)Nc1nc2ccc(OC)cc2s1)S(C)(=O)=O	22.4µM*	?	23.9µM*	?	8.2µM*	?
Cc1cc(C)nc(Nc2ccc(C(=O)O)cc2)n1	11.2µM*	1.78µM*	15.1µM*	3.55µM*	?	?
O=c1/c(=C/c2ccccc2)sc2nnc(-c3cccs3)n12	.	-5.6%	-18.2%	-0.3%	-0.1%	23.5%
O=C(Nc1ccc(F)cc1)Nc1cccnc1	.	4.3%	16.9µM*	10.3%	0.8%	15.9%
O=C(NCc1ccccc1Cl)c1ccc2c(c1)N(Cc1ccccc1)C(=O)CS2	.	.	-0.7%	.	.	.
c1ccc(CSc2ncnc3sccc23)cc1	-4.2%	1.9%	-15.7%	-5.0%	-0.4%	?
COc1cc(NC(=O)CN2CCC(C)CC2)c(C)cc1[N+](=O)[O-]	.	20.2%	-16.2%	14.2%	8.5%	?
Cc1cccc(NC(=O)CSc2nnc(NC(=O)c3ccc(S(=O)(=O)N4CCOCC4)cc3)s2)c1C	27.9%	-3.2%	?	4.4%	1.9%	?
COc1ccc(-c2nc(C)c(CCNC(=O)C(=O)Nc3ccccc3OC)s2)cc1	.	.	-2.2%	.	.	.
CCCCNc1c(-c2ccc(SC(C)CC)cc2)nc2ccccn12 (configuration not stated)	.	3.55µM*	1.35µM*	3.55µM*	-6.7%	?
CCCCN(CCCC)CCCNC(=O)c1ccc2nc(N3CCCCC3)sc2c1	15.0%	.	3.8%	.	.	.
C/C(=N/NC(=O)c1ccc(C)s1)c1cccc(NC(=O)COc2ccc(Cl)cc2Cl)c1	5.5%	0.501µM*	2.13µM*	0.562µM*	17.0%	?
O=[N+]([O-])c1ccc(O)c(/C=N/NC(=S)Nc2ccc(Cl)cc2Cl)c1	.	-11.8%	?	-5.5%	5.4%	2.91µM*
O=C(NC1CC1)C1CCCN1S(=O)(=O)c1ccc2ccccc2c1 (configuration not stated)	11.2µM*	-6.2%	0.5%	-4.2%	-0.6%	-13.6%
C/C(=N\NC(=O)COc1ccccc1F)c1cc2ccccc2o1	?	?	10.7µM*	?	?	?
Cc1ccc2cc(C#N)c(NCCNC(=O)C3CC3)nc2c1C	.	-7.6%	-0.6%	-4.4%	-13.7%	20.6µM*
COc1ccccc1NC(=O)Nc1ccc2c(c1)nnn2C	?	3.16µM*	12µM*	?	13µM*	?
CC(=O)c1ccc(NC(=O)Nc2cccnc2)cc1	.	?	?	2.51µM*	20.6µM*	?
C(=N\N=C\c1ccccn1)/c1ccccn1	.	-1.9%	12µM*	0.4%	-1.5%	-1.1%
Cc1[nH]n(-c2ccc(Br)cc2)c(=O)c1/C=N/NC(=O)c1ccccc1	.	-36.4%	2.13µM*	-21.8%	?	?
Cc1nc(N2CCN(c3ccccn3)CC2)c2c(C)c(C(=O)Nc3ccc(F)cc3F)sc2n1	-31.7%	0.6%	-5.6%	-11.0%	-12.7%	11.6µM*
COc1ccc(/C=N/Nc2nc(C)cc(-c3ccccc3)n2)cc1OC	.	1.0%	13.5µM*	-1.7%	-12.6%	?
SMILES	SMN2 splice up	Rab9 promoter act	FLuc counter	NPC1 promoter act	ELG1 genotoxic	ELG1 repair inh
c1coc(CSc2ncnc3c2oc2ccccc23)c1	.	26.8%	19µM*	7.6%	?	?
COc1cc(CN2CC(=O)N(c3ccc(C)c(C)c3)C2=S)cc(OC)c1OC	-18.0%	-3.5%	-0.9%	-1.1%	0.3%	?
CCc1ccc(-n2nc(C)c3c(C)cc(=O)n(CC(=O)Nc4ccc(C(C)=O)cc4)c32)cc1	.	.	2.9%	.	.	.
O=C(N/N=C/c1cccc(Oc2ccccc2)c1)c1ccccc1F	.	21.3%	16.9µM*	-4.7%	?	?
Cc1c(C(=O)NC2CCCCC2)oc2ccc(F)cc12	.	?	12µM*	?	?	?
Cc1ccsc1C(=O)OCC(=O)N1CCc2ccccc2C1	25.1µM*	0.794µM*	8.49µM*	2.82µM*	?	?
CCc1ccc(CNC(=O)CCc2c(C)nn(-c3ccc(N4CCCC4)nn3)c2C)cc1	.	.	-1.1%	.	.	.
COc1cc(OC)c(Nc2nc3ccccc3nc2-n2nc(C)cc2C)cc1Cl	0.0%	.	-2.1%	.	.	.
Cc1ccc(Nc2ccc(C(=O)O)cc2N)cc1	?	25.6%[1.84 µM]	5.36µM*	?	?	?
COc1cccc([C@@H]2Oc3ccc(Br)cc3[C@H](O)[C@H]2O)c1	-18.6%	.	.	.	.	.
CCn1nc(C)c(CCN(C)C(=O)Nc2cc(C)cc(C)c2)c1C	.	.	3.6%	.	.	.
COc1ccc(OC)c(-c2csc(NC(=O)Cc3ccccc3F)n2)c1	.	4.1%	10.7µM*	14.4%	-31.2%	?
c1ccc(CSc2ccc(-c3ccco3)nn2)cc1	12.6µM*	1.78µM*	2.39µM*	3.98µM*	8.2µM*	?
COc1ccc(/C=C(\C#N)C(=O)Nc2cccnc2)cc1	1.9%	0.6%	?	-2.8%	1.4%	7.9%
O=C(NNC(=O)c1ccccc1C(=O)O)c1ccc(-c2ccccc2)cc1	2.8%	0.5%	16.9µM*	-3.9%	1.7%	?
COC(=O)[C@@]1(Cc2ccccc2-c2ccco2)C=C[C@H](C)[C@@H](c2ccccc2)N1C(=O)C(F)(F)F	0.3%	.	.	.	.	.
Cc1ccc(C)c(NC(=O)Cn2c(=O)oc3cc(S(=O)(=O)NCc4ccccc4)ccc32)c1	-18.5%	.	?	.	.	.
Cc1ccc(Cn2c(=O)n(CCCCC(=O)NCCc3ccc(Cl)cc3)c(=O)c3ccccc32)cc1	-7.6%	.	-2.3%	.	.	.
COc1cccc(OCc2cc(C(=O)N3CCN(C4CCCC4)CC3)no2)c1	.	-5.2%	-4.7%	1.4%	0.7%	13.8%
Cn1c(=O)n(C)c2cc(CNCc3ccccc3Cl)ccc21	.	.	-3.4%	.	.	.
O=C(Nc1c(F)cccc1F)c1cnc(N2CCN(c3ccccn3)CC2)c2ccccc12	-10.5%	-8.3%	1.9%	0.3%	-20.0%	18.4µM*
CCc1ccc(Nc2nc(C)cc(C)n2)cc1	.	5.01µM*	12µM*	?	?	?

Screening results as filed in PubChem.
